According to PubChem BioAssay (NCATS):
Results filed as inconclusive are left out. Activity calls are given as the source filed them. Calls follow the shape of the dose curve; as a rule, active = well fitted curve in the direction sought with a large enough effect; inconclusive = small, poorly fitted or top-dose-only effect, or another doubt; inactive = no such curve, though single readings can be large; an effect the other way counts as inactive or inconclusive.

Tests used:
[1] = target: Rap guanine nucleotide exchange factor 3 (Homo sapiens) (UniProt O95398); experiment: Confirmatory qHTS for antagonist of cAMP-regulated guanine nucleotide exchange factor 3 (EPAC1) (AID 1645880); conditions: EPAC1 Rap1B-BODIPY-GDP exchange, fluorescence; activity, negative = inhibition: at 115 µM (top of the series); also: nearly all actives have a fitted effect of over 55% in size; also: potency is read from the fitted curve at half-maximal effect;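 as to activity, negative = inhibition: plate controls were DMSO only for no effect and full effect of the ATA control for full effect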
Sequence of Rap guanine nucleotide exchange factor 3 (Homo sapiens) (O95398 whole entry, looked up): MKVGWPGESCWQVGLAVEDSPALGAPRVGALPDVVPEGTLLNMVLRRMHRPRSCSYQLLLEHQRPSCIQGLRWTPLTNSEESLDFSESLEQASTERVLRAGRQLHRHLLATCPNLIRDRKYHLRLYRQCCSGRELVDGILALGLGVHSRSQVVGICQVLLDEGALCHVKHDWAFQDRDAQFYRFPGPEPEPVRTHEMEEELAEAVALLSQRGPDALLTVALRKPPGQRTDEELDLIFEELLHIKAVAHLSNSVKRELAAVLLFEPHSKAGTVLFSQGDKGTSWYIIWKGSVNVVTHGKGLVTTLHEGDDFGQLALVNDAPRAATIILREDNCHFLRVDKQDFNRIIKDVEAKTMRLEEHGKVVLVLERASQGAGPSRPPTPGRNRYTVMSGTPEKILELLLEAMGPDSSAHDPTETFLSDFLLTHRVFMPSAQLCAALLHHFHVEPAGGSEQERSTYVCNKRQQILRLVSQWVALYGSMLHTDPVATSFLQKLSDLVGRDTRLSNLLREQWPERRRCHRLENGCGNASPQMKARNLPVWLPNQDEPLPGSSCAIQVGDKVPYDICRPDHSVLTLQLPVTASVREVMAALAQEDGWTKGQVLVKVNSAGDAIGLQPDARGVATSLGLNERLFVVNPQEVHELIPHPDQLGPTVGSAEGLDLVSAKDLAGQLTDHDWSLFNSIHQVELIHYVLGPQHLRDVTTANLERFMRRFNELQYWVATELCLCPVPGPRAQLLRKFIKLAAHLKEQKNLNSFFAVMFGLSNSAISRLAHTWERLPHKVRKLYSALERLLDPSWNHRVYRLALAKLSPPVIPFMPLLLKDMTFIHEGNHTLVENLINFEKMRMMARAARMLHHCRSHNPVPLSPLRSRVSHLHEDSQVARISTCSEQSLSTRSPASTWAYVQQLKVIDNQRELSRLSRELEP
In short: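 Nucleotide exchange uses 100 nM EPAC1, 250 nM RAP1B-BODIPY-GDP and 50 uM GDP, with compounds in a concentration-titration series. After 5 min at room temperature, fluorescence (480 nm ex/540 nm em) is read every 5 min for 30 min. Data are normalized to control ATA and DMSO.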

[2] = target: Rap guanine nucleotide exchange factor 3 (Homo sapiens) (UniProt O95398); experiment: Confirmatory qHTS for agonist of cAMP-regulated guanine nucleotide exchange factor 3 (EPAC1) (AID 1645881); also: nearly all actives have a fitted effect of over 75% in size; also: potency is read from the fitted curve at half-maximal effect;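 as to activation: EPAC1 catalysed release of BODIPY-GDP from Rap1B seen as fluorescence loss; 100% = effect of cAMP agonist control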
[3] = target: Rap guanine nucleotide exchange factor 3 (Homo sapiens) (UniProt O95398); experiment: Counterscreen qHTS for antagonist of cAMP-regulated guanine nucleotide exchange factor 3 (EPAC1) (AID 1645888);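 also: fluorescence loss as bound BODIPY-GDP is released from Rap1B; % of control where 0% means no effect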
In short: (§1)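 Rap1B-BODIPY-GDP 250 nM + GDP 50 uM; cpds 7-pt, final 9.74 nM–152 uM (activator mode) or from 7.32 nM upwards (inhibitor mode); RT; FI 480/540 nm at 5 and 30 min, then ± cAMP, reread.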

[4] = target: Rap guanine nucleotide exchange factor 3 (Homo sapiens) (UniProt O95398); experiment: Counterscreen qHTS for agonist of cAMP-regulated guanine nucleotide exchange factor 3 (EPAC1) (AID 1645889); also: nearly all actives have a fitted effect of over 40% in size; also: potency is read from the fitted curve at half-maximal effect; as to activation: % of control where 0% means no effect
In short: as §1

COc1ccccc1C1CC(=O)Oc2cc(C)c(Cl)c(C)c21 (stereo not drawn)
inactive: Potency [1] | Potency [2] | activity change, negative = inhibition [3] 3.69% [at 30.8 µM] | activation [4] 15.1% [at 30.8 µM]

C=CCSc1nc2ccccc2c(=O)n1Cc1ccccc1
inactive: Potency [1] | Potency [2] | activity change, negative = inhibition [3] 17.3% [at 30.8 µM] | activation [4] 7.4% [at 30.8 µM]

CCCC(CNC(C)=O)(C1=CCCCC1)c1ccccc1 (stereo not drawn)
inactive: Potency [1] | Potency [2] | activity change, negative = inhibition [3] 1.17% [at 30.8 µM] | activation [4] 15.1% [at 30.8 µM]

c1ccc(CNc2c(-c3cccc(SC4CCCCC4)c3)nc3ccccn23)cc1
inactive: Potency [1] | Potency [2] | activity change, negative = inhibition [3] 4.85% [at 30.8 µM] | activation [4] 4.1% [at 30.8 µM]

COc1ccccc1-c1oc2ccccc2c1-c1ccc2c(c1)OCO2
inactive: Potency [1] | Potency [2] | Potency [4]

C=CCOc1ccc(/C=N/NC(C)=O)cc1OCC
inactive: Potency [1] | Potency [2] | Potency [3] | Potency [4]

O=C(O)c1cnn(-c2nc(-c3ccc(Cl)c(Cl)c3)cs2)c1C(F)(F)F
active: Potency [1] 75.7 µM
inactive: Potency [2] | Potency [3] | Potency [4]

COc1ccc(N2C(=O)CSC2c2ccccc2F)c(OC)c1 (stereo not drawn)
inactive: Potency [1] | Potency [2] | Potency [3] | Potency [4]

CCc1ccc([C@@H]2CC=C(C(=O)O)[C@H](c3ccc(Cl)cc3)N2S(=O)(=O)c2ccc(C)cc2)cc1
active: Potency [1] 50.1 µM
inactive: Potency [2] | activity change, negative = inhibition [3] -9.33% [at 30.8 µM] | activation [4] 4.76% [at 30.8 µM]

CC(C)c1nc2cc(Cl)ccc2n(Cc2ccccc2)c1=O
inactive: Potency [1] | Potency [2] | Potency [3] | Potency [4]

COc1ccc(S(=O)(=O)N2CCCC2)c2ccccc12
inactive: Potency [1] | Potency [2] | activity change, negative = inhibition [3] -10.4% [at 30.8 µM] | activation [4] 9.58% [at 30.8 µM]

Cc1cc2nc3c(=O)n(C)c(=O)n(C)c3nc2cc1N=CN(C)C
active: Potency [2] 50.1 µM | Potency [4] 44.7 µM
inactive: Potency [1]

Cc1ccc(C2(c3noc(CN(C)Cc4ccccn4)n3)CCCC2)cc1
inactive: Potency [1] | Potency [2] | activity change, negative = inhibition [3] -21.5% [at 30.8 µM] | activation [4] 1.73% [at 30.8 µM]

CCOc1cc(C)c(S(=O)(=O)N2CCCCC2)cc1C
inactive: Potency [1] | Potency [2] | Potency [3] | Potency [4]

O=C1[C@H]2CCC=C[C@H]2[C@H](c2ccccc2Br)N1Cc1ccccc1
inactive: Potency [1] | Potency [2] | Potency [3] | Potency [4]
